Data from PubChem BioAssay AID1159580 (chemical genetic matrix, 2015).
In all, about 5,500 compounds went through this assay and about 2,000 (36%) were called active. Not shown: some 18% with an inconclusive outcome. Rule as the data show it: active = normalized growth mostly below about 0.91 (no sharp cut-off); inconclusive = no clear call, values can overlap the other calls; inactive = mostly above about 0.92. The list shows a part of the results.

Assay: chemical genetic growth profiling, strain panel (AID 1159580);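 also: tested at 20 µM; growth read once vehicle control cultures reached saturation at 30 °C; 1 = growth at the plate median or of vehicle wells; lower values mean less growth of the strain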
Conditions: growth OD

Measured: normalized growth

NC(N)=NOCC[C@H](N)C(=O)O
inactive: S. cerevisiae deletion strains, locus YJR043C, strain POL32, active compounds read low 1 | S. cerevisiae deletion strains, locus YJR075W, strain HOC1, active compounds read low 0.983 | S. cerevisiae deletion strains, locus YKL009W, strain mrt4, active compounds read low 0.971 | S. cerevisiae deletion strains, locus YKL068W, active compounds read low 0.978 | S. cerevisiae deletion strains, locus YKL085W, strain MDH1 (second series), active compounds read low 0.969 | S. cerevisiae deletion strains, locus YKL085W, strain MDH1, active compounds read low 0.969 | S. cerevisiae deletion strains, locus YKL160W, strain elf1, active compounds read low 1.01 | S. cerevisiae deletion strains, locus YKL190W, strain CNB1, active compounds read low 0.995 | S. cerevisiae deletion strains, locus YKR001C, strain vps1, active compounds read low 1 | S. cerevisiae deletion strains, locus YKR026C, strain gcn3, active compounds read low 1.01 | S. cerevisiae deletion strains, locus YKR091W, strain srl3, active compounds read low 1.01 | S. cerevisiae deletion strains, locus YLL001W, strain dnm1, active compounds read low 1.01 | S. cerevisiae deletion strains, locus YLL026W, active compounds read low 1.01 | S. cerevisiae deletion strains, locus YLL041C, strain sdh2, active compounds read low 1.01 | S. cerevisiae deletion strains, locus YLR027C, strain aat2, active compounds read low 1.01 | S. cerevisiae deletion strains, locus YLR039C, strain RIC1, active compounds read low 0.933 | S. cerevisiae deletion strains, locus YLR058C, strain SHM2, active compounds read low 0.984 | S. cerevisiae deletion strains, locus YLR102C, strain apc9, active compounds read low 0.988 | S. cerevisiae deletion strains, locus YLR221C, strain rsa3, active compounds read low 1.02 | S. cerevisiae deletion strains, locus YLR258W, strain gsy2, active compounds read low 1.01 | S. cerevisiae deletion strains, locus YLR262C, strain YPT6 (second series), active compounds read low 1.02 | S. cerevisiae deletion strains, locus YLR262C, strain YPT6, active compounds read low 0.954 | S. cerevisiae deletion strains, locus YLR268W, strain sec22, active compounds read low 1.03 | S. cerevisiae deletion strains, locus YLR320W, strain mms22, active compounds read low 1.02 | S. cerevisiae deletion strains, locus YLR330W, strain CHS5, active compounds read low 0.977 | S. cerevisiae deletion strains, locus YLR342W, strain FKS1 (second series), active compounds read low 1.01 | S. cerevisiae deletion strains, locus YLR342W, strain FKS1, active compounds read low 0.992 | S. cerevisiae deletion strains, locus YLR357W, strain rsc2, active compounds read low 1.03 | S. cerevisiae deletion strains, locus YLR370C, strain arc18, active compounds read low 1.02 | S. cerevisiae deletion strains, locus YLR371W, strain rom2, active compounds read low 0.964 | S. cerevisiae deletion strains, locus YLR384C, strain iki3, active compounds read low 1.01 | S. cerevisiae deletion strains, locus YLR418C, strain cdc73, active compounds read low 1.02 | S. cerevisiae deletion strains, locus YML016C, strain PPZ1, active compounds read low 0.992 | S. cerevisiae deletion strains, locus YML032C, strain rad52, active compounds read low 0.976 | S. cerevisiae deletion strains, locus YML120C, strain ndi1, active compounds read low 1.02 | S. cerevisiae deletion strains, locus YML124C, strain tub3, active compounds read low 0.996 | S. cerevisiae deletion strains, locus YMR058W, strain fet3, active compounds read low 1 | S. cerevisiae deletion strains, locus YMR078C, strain ctf18, active compounds read low 0.998 | S. cerevisiae deletion strains, locus YMR125W, strain sto1, active compounds read low 1 | S. cerevisiae deletion strains, locus YMR129W, active compounds read low 1.02 | S. cerevisiae deletion strains, locus YMR205C, strain PFK2, active compounds read low 1.01 | S. cerevisiae deletion strains, locus YMR223W, strain ubp8, active compounds read low 0.976 | S. cerevisiae deletion strains, locus YMR231W, strain pep5, active compounds read low 1.02 | S. cerevisiae deletion strains, locus YMR263W, strain SAP30, active compounds read low 1.01 | S. cerevisiae deletion strains, locus YMR307W, strain GAS1, active compounds read low 1.06 | S. cerevisiae deletion strains, locus YNL067W, strain RPL9B, active compounds read low 1.02 | S. cerevisiae deletion strains, locus YNL071W, strain lat1, active compounds read low 1.01 | S. cerevisiae deletion strains, locus YNL128W, strain TEP1, active compounds read low 0.992 | S. cerevisiae deletion strains, locus YNL153C, strain GIM3, active compounds read low 1.03 | S. cerevisiae deletion strains, locus YNL209W, strain ssb2, active compounds read low 1 | S. cerevisiae deletion strains, locus YNL233W, strain BNI4, active compounds read low 1.03 | S. cerevisiae deletion strains, locus YNL248C, strain rpa49, active compounds read low 1.02 | S. cerevisiae deletion strains, locus YNL250W, strain rad50, active compounds read low 0.961 | S. cerevisiae deletion strains, locus YNL271C, strain bni1, active compounds read low 0.973 | S. cerevisiae deletion strains, locus YNL298W, strain CLA4, active compounds read low 0.989 | S. cerevisiae deletion strains, locus YNL307C, strain MCK1, active compounds read low 1 | S. cerevisiae deletion strains, locus YNL322C, strain KRE1 (second series), active compounds read low 1.01 | S. cerevisiae deletion strains, locus YNL322C, strain KRE1, active compounds read low 0.984 | S. cerevisiae deletion strains, locus YNR049C, strain mso1, active compounds read low 1.01 | S. cerevisiae deletion strains, locus YNR052C, strain pop2, active compounds read low 0.974 | S. cerevisiae deletion strains, locus YOL006C, strain TOP1, active compounds read low 1.07 | S. cerevisiae deletion strains, locus YOL012C, strain htz1 1.13 | S. cerevisiae deletion strains, locus YOL147C, strain pex11, active compounds read low 0.986 | S. cerevisiae deletion strains, locus YOR001W, strain rrp6, active compounds read low 1.03 | S. cerevisiae deletion strains, locus YOR061W, strain CKA2, active compounds read low 0.991 | S. cerevisiae deletion strains, locus YOR069W, strain VPS5, active compounds read low 0.994 | S. cerevisiae deletion strains, locus YOR070C, strain gyp1, active compounds read low 1.02 | S. cerevisiae deletion strains, locus YOR080W, strain dia2, active compounds read low 1.02 | S. cerevisiae deletion strains, locus YOR083W, strain WHI5, active compounds read low 1 | S. cerevisiae deletion strains, locus YOR106W, strain vam3, active compounds read low 1.01 | S. cerevisiae deletion strains, locus YOR136W, strain idh2, active compounds read low 0.988 | S. cerevisiae deletion strains, locus YOR144C, strain elg1, active compounds read low 0.989 | S. cerevisiae deletion strains, locus YOR184W, strain ser1, active compounds read low 0.971 | S. cerevisiae deletion strains, locus YOR265W, strain rbl2, active compounds read low 1.01 | S. cerevisiae deletion strains, locus YOR270C, strain vph1, active compounds read low 1.04 | S. cerevisiae deletion strains, locus YOR290C, strain snf2, active compounds read low 1.02 | S. cerevisiae deletion strains, locus YOR316C, strain cot1, active compounds read low 0.992 | S. cerevisiae deletion strains, locus YPL051W, strain arl3, active compounds read low 1.01 | S. cerevisiae deletion strains, locus YPL055C, strain LGE1, active compounds read low 1.02 | S. cerevisiae deletion strains, locus YPL078C, strain atp4, active compounds read low 1.02 | S. cerevisiae deletion strains, locus YPL106C, strain sse1, active compounds read low 1.03 | S. cerevisiae deletion strains, locus YPL240C, strain hsp82, active compounds read low 1 | S. cerevisiae deletion strains, locus YPL241C, strain CIN2, active compounds read low 0.993 | S. cerevisiae deletion strains, locus YPR119W, strain clb2, active compounds read low 0.996 | S. cerevisiae deletion strains, locus YPR141C, strain kar3, active compounds read low 0.988 | S. cerevisiae deletion strains, locus YPR163C, strain tif3, active compounds read low 0.983 | S. cerevisiae deletion strains, locus YPR167C, strain met16, active compounds read low 0.985 | S. cerevisiae deletion strains, strain wtn01, active compounds read low 0.999 | S. cerevisiae strains, strain wild type, active compounds read low 0.992
